Assay outcomes (PubChem)
Sampled rows, rich in hits. Any-hit rate of the full collection: about 11%.
Pf growth 48h = P. falciparum growth inhibition at 48 hours (one generation). Potency, µM (top dose mostly 28.7 µM), for the others: at the top dose activity change, negative = inhibition, most hits filed as inhibitors. 310,000 compounds, 5.9% hits. P. falciparum luciferase growth in erythrocytes, 48 h
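Read-out is firefly luciferase luminescence from an integrated reporter in P. falciparum, so falling signal marks reduced parasite growth. Infected erythrocytes were at 2% hematocrit and 0.1% parasitemia (final) in Albumax-supplemented RPMI 1640.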
HCV inh = HCV inhibition; Huh7.5.1 HCVcc-Cre infection, luciferase reporter, 44 h; Potency, µM (series often up to 41.8 µM), for inactives: at the highest dose activity change, negative = inhibition, hits mostly inhibitors; 340,000 compounds, 3.4% hits; AID 651820
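Seed cells (1,000/well) for 4 h; treat with compound and infect with HCVcc-Cre, moi about 0.5. Incubate 44 h, then detect luciferase activity.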
Pf growth 96h = P. falciparum growth inhibition at 96 hours; P. falciparum luciferase reporter growth, 96 h; Potency, µM (titrated, usually from 28.7 µM), for the others: at the highest dose activity change, negative = inhibition, usual class: inhibitors; 320,000 compounds, 6.9% hits
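P. falciparum expressing integrated firefly luciferase grown in erythrocytes (2% hematocrit, 0.05% parasitemia final) with compounds for 96 hours at 37 C, 5% CO2. Growth inhibition read as loss of luminescence after adding luciferase detection reagent.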
AMA1 RON2 block = AMA1-RON2 (P. falciparum) interaction inhibition; 360,000 compounds, 0.2% hits; Potency, µM (highest dose often 58.2 µM), inactives show at the highest dose activity change, negative = inhibition, most hits filed as inhibitors; AlphaScreen AMA1-biotinylated RON2 peptide binding;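 further: 0% = vehicle wells and -100% = peptide control; nearly all actives have a fitted effect of over 45% in size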
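AMA1 (3D7) with his tag at 25 nM final met compounds first, then biotinylated RON2 peptide at 25 nM; detection used donor plus acceptor beads, 10 µg/mL apiece, read by AlphaScreen after 30 min at room temperature.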
* = called active by the depositor; u = inconclusive; x = not tested or not shown; [ ] = dose if it differs, or a comment. The call rests on the fitted dose curve; in most records, active means well fitted curve in the direction sought with a large enough effect; inconclusive means small, poorly fitted or top-dose-only effect, or another doubt; inactive means no such curve, though single readings can be large; an effect the other way counts as inactive or inconclusive. Unless noted, on the % scale 0 is the no-effect control and ±100 the full control effect; potency means the concentration at half of the fitted maximal effect.

SMILES | Pf growth 48h | HCV inh | Pf growth 96h | AMA1 RON2 block
COc1ccc(-c2cc(C(=O)N3CCN(C(c4ccccc4)c4ccccc4)CC3)no2)cc1OC | 7.38µM* | u | -7.0% | -7.0%
Cc1ccc(-n2c(C)nnc2SCC(=O)NC2CCCC2)cc1 | -24.5% | 15.6% | 34.9% | -5.8%
O=c1c(Cl)c(N2CCC3(CC2)OCCO3)cnn1C12CC3CC(CC(C3)C1)C2 | u | 7.9% | u | 2.7%
CCOc1ccc(C(=O)Nc2ccc3nc(N4CCN(CC)CC4)cc(C)c3c2)cc1 | 2.33µM* | u | 18.2% | -3.9%
CC(O)Cn1cnc2c1c(=O)n(C)c(=O)n2C (stereo unspecified) | -22.4% | -0.5%[8.37 µM] | 11.1% | 4.4%
Cn1nc(C(=O)N2CCN(C(c3ccccc3)c3ccccc3)CC2)c2ccccc2c1=O | 4.65µM* | u | 11.7µM* | 0.0%
COc1ccc(C2/C=C\CN(C(=O)CC(C)(C)C)CC(=O)N2Cc2ccc(F)cc2)cc1 (stereo unspecified) | u | 5.01µM* | u | 3.4%
COc1cc2c(cc1NC(=O)c1cccc(S(=O)(=O)N(C)C)c1)oc1ccccc12 | 14.7% | 1.41µM* | 68.1% | 0.3%
N#C/C(=C/c1ccc(N2CCCC2)c([N+](=O)[O-])c1)c1nc2ccccc2[nH]1 | u | -27.9% | 48.6% | 4.1%
O=C(N/N=C1/CCc2ccccc21)C1CC1 | 26.2% | 6.9% | 55.1% | 5.0%
C#CCOCCOCCOCCNc1nc(N2CCN(C(=O)[C@H]([C@@H](C)CC)n3cc(CCCCN)nn3)CC2)nc(N2CCN(C(=O)[C@H](CCCCN)n3cc(CCC(=O)O)nn3)CC2)n1 | 12.3% | -10.5% | 88.3% | -4.5%
COc1ccccc1-c1noc2ncnc(Nc3cccc(C)c3C)c12 | u | -5.1% | u | 8.3%
CCN(CC)C(=O)CSc1nc2cc3c(cc2c(=O)n1Cc1ccco1)OCO3 | -34.2% | 10µM* | 8.4% | -8.9%
COc1ccc(N2CCN(C(CNC(=O)C(=O)NCCCn3ccnc3)c3ccco3)CC2)cc1 (stereo unspecified) | u | -15.5% | u | -18.6%
Cc1ccc(/C=C/C(=O)N2CCN(Cc3ccccc3)CC2)o1 | -0.1% | 17.8% | 402.3% | 5.1%
O=C(N1CCCCC1)N1CCN(C(c2ccccc2)c2ccccc2)CC1 | x | -24.2% | 8.28µM* | -6.4%
CN(c1ccccc1)S(=O)(=O)c1ccc(C(=O)Nc2nccs2)cc1 | x | 10.3% | u | 35.9%
Cc1ccc(Nc2nc(CSc3nnc(-c4ccc(F)cc4)n3C)cs2)cc1 | 78.2% | u | 27.9% | 18.8%
CC(C)c1cc(C(=O)N2CCN(C(c3ccccc3)c3ccccc3)CC2)no1 | 9.28µM* | u | x | 2.6%
COC(=O)CNC(c1ccccc1)c1cc(C)ccc1NC(=O)CNC(=O)OCc1ccccc1 (stereo unspecified) | 13.1µM* | -5.4% | x | 5.9%
C[C@H](c1ccccc1)N1C[C@H](COCc2ccccc2)Oc2cc(N3CCC[C@H]3C(N)=O)ccc2S1(=O)=O | x | x | x | -18.0%
c1ccc(Cn2nnc3c(NCC4CCCO4)nc(C4CC4)nc32)cc1 (stereo unspecified) | u | u | u | -3.2%
COc1ccccc1NS(=O)(=O)c1ccc(C)c(C(N)=O)c1 | 16.1% | -3.4% | 5.22µM* | 10.8%
CC1(C)NC(=O)N(CCOCCSc2ccccc2)C1=O | 33.9% | 11.0% | 9.28µM* | -1.0%
CCOc1ccc(NC(=O)CCC(=O)N/N=C2\CCCc3ccccc32)cc1 | 1.7% | -4.1% | -10.7% | -4.6%
SMILES | Pf growth 48h | HCV inh | Pf growth 96h | AMA1 RON2 block
COc1ccc(N(CC(=O)NCc2ccccc2OC)S(=O)(=O)c2ccccc2[N+](=O)[O-])c(OC)c1 | u | u | -3.7% | -6.2%
Cc1cccc(/C=N/n2c(C)nnc2C)c1 | 27.1% | 14.8% | 1.5% | -1.1%
C[C@@H]1CN(C(=O)c2nc3ccc(Cl)cn3c2CN2CCc3sccc3C2)C[C@H](C)O1 | u | -27.8% | u | 1.8%
COc1cc(/C=N/Nc2ncc(C(F)(F)F)cc2Cl)cc(OC)c1OC | 4.65µM* | u | u | 3.7%
COc1ccc(-c2cc(=O)oc3cc(OCC(=O)N(C)C)ccc23)cc1 | u | 2.2% | 10.4µM* | -1.6%
CC(C)CN(CC(C)C)CC(O)COc1ccc([N+](=O)[O-])cc1 (stereo unspecified) | 11.7µM* | 4.1% | -80.9% | 6.6%
COc1ccc(OC)c(/C=C/c2ccnc3ccccc23)c1 | x | u | x | -9.0%
CC(=O)c1ccc(NC(=S)N2CCN(c3ccccn3)CC2)cc1 | 0.6% | -13.5% | -21.4% | -6.1%
O=C(O)CCCC/C=C(\c1ccccc1)c1cccnc1 | -13.6% | x | 1.69µM* | x
CCCSc1ccc([C@@H]2[C@@H]3C(=O)N(C)C(=O)[C@@H]3[C@]3(C(=O)OC)CCCN23)cc1OC | 11.7µM* | u | 8.28µM* | 7.3%
Cc1sc2ncnc(N3CCC(C(=O)Nc4ccc(OC(F)F)c(Cl)c4)CC3)c2c1C | x | 20µM* | x | 4.7%
O=C(Nc1cc(S(=O)(=O)N2CCOCC2)ccc1N1CCCCC1)c1ccc(Cl)cc1 | 13.1µM* | u | 8.28µM* | -9.5%
COc1ccc(CCC(C(O)C(F)(F)F)S(=O)c2ccccc2)cc1 (stereo unspecified) | u | -21.3% | 2.08µM* | 0.7%
Cc1ccccc1NC(=O)/C(C#N)=C/c1ccc[nH]1 | 0.9% | 0.6% | 11.7µM* | -17.9%
O=C(c1cccc(Cl)c1)N1CCN(Cc2ccc3c(c2)OCO3)CC1 | u | 13.9% | 6.9% | -6.6%
C=CCNC(=O)c1sc(=S)n(-c2ccc(C(=O)OCC)cc2)c1N | 10.5% | 1.4% | 2.94µM* | -6.1%
Cc1ccsc1C(=O)NNC(=O)c1ccncc1 | 22.2% | u | 29.4% | -7.0%
CC(C)NC(=O)COc1coc(CN2CCN(c3cccc(Cl)c3)CC2)cc1=O | 2.4% | 3.1% | 11.7µM* | -6.2%
COc1ccc(S(=O)(=O)N2CCCC(C(=O)NCc3ccccc3)C2)cc1 (stereo unspecified) | u | -9.7% | 13.9% | 9.5%
O=C(c1ccc(CSc2nc3ccncc3[nH]2)cc1)N1CCCCC1 | 33.0% | 0.6%[8.37 µM] | 11.7µM* | -14.7%
COc1ccccc1N(CC(O)CN1CCCCC1)S(=O)(=O)c1ccc(C)cc1 (stereo unspecified) | -14.9% | 5.2% | u | -7.0%
CC(/C=N/NC(=O)c1ccncc1)=C\c1ccc(C(C)C)cc1 | 4.65µM* | -6.9% | 5.22µM* | 6.1%
CC(NCCC1(Cc2ccccc2Cl)CCOC(C)(C)C1)c1cccs1 (stereo unspecified) | u | -4.7% | 11.7µM* | 6.4%
Cc1ccc(-n2nnnc2Sc2nc([N+](=O)[O-])nn2C)cc1 | 4.15µM* | 0.8% | 20.3% | 0.5%
Cc1ccc(CSCCNC(=O)/C=C/c2ccccc2Cl)cc1 | u | -4.7% | -5.2% | -1.2%
Cc1nc2ccc(Cc3ccc4nc(C)[nH]c4c3)cc2[nH]1 | u | -7.3% | 10.4µM* | 2.9%
